# According to PubChem BioAssay:
# Where “and” joins values, the source holds several entries; their conditions need not be identical. Identical values can stand only once. Calls of active or inactive are those of the source. Unless noted, how the calls were made is not given here.
# Experiments:
# [1] = compounds altering circadian rhythm period length – cell-based, LOPAC library, luminescence reporter (AID 2774); settings: circadian reporter cells, at 7 µM, actives lie on both sides;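 further: values are relative to mean of DMSO wells on each plate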
# [2] = blockers of cellular phospholipid synthesis – cell-based, LOPAC library, screen 4, primary screen (AID 1347384); settings: animal cells, phospholipid biosynthesis inhibition screen; at 10 µM
# [3] = chitosan synthesis blockers in C. neoformans – flow cytometry, Cibacron Brilliant Red staining (AID 1347148); settings: Cryptococcus neoformans chitosan, stronger effect = lower value; at 10 µM unless noted;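 further: compound exposure lasted three days at 37 degrees C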
# [4] = compounds altering viability of human ES cells (AID 493140); settings: human embryonic stem cell survival screen; stronger effect = higher value;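 further: cells exposed to compounds for four days before counting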
# [5] = liver-stage malaria parasite load reduction – cell-based, known kinase inhibitor set, luminescence, hepatoma host viability (AID 624392); settings: Plasmodium liver stage in hepatoma cells, luciferase luminescence, concentration not given here; liver cell % of control: measured here: host liver cell viability; parasite % of control: stronger effect = lower value;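 further: infected cells incubated roughly two days before readout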
# [6] = growth inhibition, single agent or in combination, cell-based, chromothripsis tumors, cisplatin or BGB combos (AID 1671449; in the data active means inhibition above about 80%;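 further: cells exposed for 96 hours; 0% = vehicle DMSO and 100% = killing by high DMSO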); settings: LFS_MB_P medulloblastoma cells
# [7] = growth inhibition, single agent and combos, cell-based, chromothripsis tumors, cisplatin or BGB combos (AID 1671450; in the data active means inhibition above about 80%;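 further: cells exposed to compound for four days; 0% = vehicle DMSO and 100% = cell killing by high DMSO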); settings: HDN33 neuroblastoma cells, stronger effect = higher value
# [8] = growth inhibition, single agents and combos, LFS_MB_1R, cell-based, cisplatin or BGB combos, synergistic combos for chromothripsis tumors (AID 1671452; in the data active means inhibition above about 80%;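 further: cells exposed for 96 hours before readout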); settings: LFS_MB_1R medulloblastoma cells, stronger effect = higher value
# [9] = growth inhibition, single agents and combos, HTB85, cell-based, BGB or cisplatin IC20 combos, synergistic combos for chromothripsis tumors (AID 1671453; in the data active means inhibition above about 80%;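 further: cells exposed for 96 hours before readout; 0% = vehicle DMSO and 100% = high DMSO killing control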); settings: HTB85 osteosarcoma cells, drug combinations, stronger effect = higher value
# [10] = growth inhibition, single agents and combos, CRL2098, cell-based, BGB or cisplatin IC20 combos, synergistic combos for chromothripsis tumors (AID 1671454; in the data active means inhibition above about 80%;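 further: cells exposed for 96 h before readout; 0% = vehicle DMSO and 100% = killing by high DMSO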); settings: CRL2098 osteosarcoma cells, drug combinations, stronger effect = higher value
# [11] = growth inhibition, single agents and combos, HD-MB03, cell-based, BGB or cisplatin IC20 combos, synergistic combos for chromothripsis tumors (AID 1671455; in the data active means inhibition above about 83%;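 further: 0% = vehicle DMSO and 100% = high DMSO as cytotoxic control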); settings: HD-MB03 medulloblastoma cells, stronger effect = higher value
# [12] = growth inhibition, single agents and combos, UWB1.289, cell-based, BGB or cisplatin combos, synergistic combos for chromothripsis tumors (AID 1671456; in the data active means inhibition above about 80%;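 further: cells exposed to compound for four days; 0% = vehicle DMSO and 100% = killing by high DMSO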); settings: UWB1.289 ovarian carcinoma cells, stronger effect = higher value
# [13] = growth inhibition, single agents and combos, LFS_MB_2R, cell-based, cisplatin combos, synergistic combos for chromothripsis tumors (AID 1671457; in the data active means inhibition above about 80%;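 further: cells exposed to compound for four days before readout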); settings: LFS_MB_2R medulloblastoma cells, stronger effect = higher value
# [14] = growth inhibition, MDA-MB-436, cell-based, BGB or cisplatin combos, synergistic combos for chromothripsis tumors (AID 1671458); settings: MDA-MB-436 breast carcinoma growth inhibition, drug combinations, stronger effect = higher value;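 further: cells exposed for 96 hours; 0% = vehicle DMSO and 100% = killing by high DMSO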
# [15] = UWB1.289_BRCA1 ovarian cancer growth, cell-based, BGB or cisplatin combinations (AID 1671459; in the data active means inhibition above about 80%); settings: UWB1.289 BRCA1 ovarian carcinoma, drug combinations, stronger effect = higher value
# [16] = drug combination toxicity in non-malignant astrocytes – cell-based, BGB or cisplatin IC20 combos, cytotoxicity control for chromothriptic childhood tumor combination screen (AID 1671460; in the data active means inhibition above about 80%;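 further: cells exposed to compounds for 96 hours before viability readout; 0% = vehicle and 100% = killing control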); settings: Human astrocytes, viability inhibition, drug combinations, at 0.5 µM, stronger effect = higher value
# [17] = BT084 cell growth, single and combined drugs, ICGC_MB145, cisplatin and BGB IC40 combos (AID 1671461; in the data active means inhibition above about 80%;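 further: cells exposed to drugs for 96 hours; 0% = vehicle DMSO and 100% = high DMSO full killing control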); settings: BT084 medulloblastoma cells, drug combinations, stronger effect = higher value
# [18] = RCMB18 cell growth, single agent and combined, cisplatin and BGB IC40 combos (AID 1671462; in the data active means inhibition above about 80%;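 further: cells exposed to compound for four days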); settings: RCMB18 medulloblastoma cells, stronger effect = higher value
# [19] = CRL1545 cell growth, single agent and combined, cisplatin and BGB IC20 combos (AID 1671464; in the data active means inhibition above about 80%;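 further: cells exposed to compound for 96 hours before readout; 0% = vehicle DMSO and 100% = high DMSO killing control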); settings: CRL1545 osteosarcoma cells, stronger effect = higher value
# [20] = measured here: combination with BGB IC40, at 0.05 µM
# [21] = measured here: with BGB IC20 combination, at 0.5 µM
# [22] = measured here: with cisplatin IC20 combination, at 0.5 µM
# [23] = measured here: combination with cisplatin, at 0.5 µM
# [24] = measured here: combination with cisplatin, at 5 µM
structure (smiles),measurement,setting,value
CCC(C)N(C)C(=O)c1cc2ccccc2c(-c2ccccc2Cl)n1 (centres undefined),period change,[1],0.03 h (inactive)
same,outcome,[2],inactive
CCOC(=O)C1=C(N)Oc2ccc(Br)cc2C1C(C#N)C(=O)OCC (centres undefined),fold fluorescence,[3],6.68 [at 122.2 µM] (inactive)
O=C1NC(=O)C(c2ccccc2[N+](=O)[O-])=C1Nc1ccc(O)c(Cl)c1,period change,[1],0.15 h (inactive)
same,fold fluorescence,[3],5.23 [at 139 µM] (inactive)
same,outcome,[2],inactive
O=Nc1c(-c2c(O)[nH]c3cc(Br)ccc23)[nH]c2ccccc12,outcome,[2],active
O=C(O)CCc1ccc(NCc2cccc(Oc3ccccc3)c2)cc1,outcome,[2],inactive
CCCCC[C@H](O)/C=C/[C@H]1[C@H](O)CC(=O)[C@@H]1C/C=C\CCCC(=O)O,survival,[4],66.5 (inactive)
CCOC(=O)C1=C(C)NC(=S)NC1c1cccc(O)c1 (centres undefined),period change,[1],0.16 h (inactive)
NC(=O)c1ccc2[nH]ccc2c1,liver cell % of control,[5],92.5% and 90.8% and 97.8%
same,parasite % of control,[5],221% (inactive) and 164% (inactive) and 74.7% (inactive)
same,outcome,[2],inactive
COc1cc(SC)ccc1C(=O)N1CCC(Cc2ccccc2)CC1,outcome,[2],inactive
C=CCc1cccc(/C=N/NC(=O)CN2CCN(Cc3ccccc3)CC2)c1O,outcome,[2],inactive
Cc1ccc(S(=O)(=O)/C=C/C#N)cc1,survival,[4],9.17 (inactive)
same,fold fluorescence,[3],8.49 [at 241.3 µM] (inactive)
same,outcome,[2],inactive
O=Nc1c(-c2c(O)[nH]c3ccccc23)[nH]c2ccccc12,period change,[1],-0.845 h (active)
same,survival,[4],71.6 (inactive)
same,fold fluorescence,[3],9.39 [at 180.3 µM] (inactive)
same,outcome,[2],active
CC(C)N(CCC(=O)c1ccc2ccccc2c1)Cc1ccccc1,period change,[1],0 h (inactive)
same,outcome,[2],inactive
O=c1cc(N2CCOCC2)oc2c(-c3ccccc3)cccc12,period change,[1],0.01 h (inactive)
same,survival,[4],83.6 (inactive)
same,fold fluorescence,[3],9.29 [at 162.7 µM] (inactive)
same,outcome,[2],inactive
Oc1ccc(-c2nc(-c3ccc(F)cc3)c(-c3ccncc3)[nH]2)cc1,period change,[1],1.07 h (active)
same,survival,[4],94 (inactive)
same,liver cell % of control,[5],85.2% and 83.2% and 90.8%
same,parasite % of control,[5],14.8% (inactive) and 19.2% (inactive) and 29.9% (inactive)
same,fold fluorescence,[3],8.11 [at 150.9 µM] (inactive)
same,outcome,[2],inactive
O=c1ncccn1[C@@H]1O[C@H](CO)[C@@H](O)[C@H]1O,inhibition,"[6]; at 0.5 µM, stronger effect = higher value",94.5% (active)
same,inhibition,"[6]; measured here: combination with BGB IC20, at 0.005 µM",-19.6%
same,inhibition,"[6]; measured here: combination with BGB IC40, at 0.005 µM",-15.6%
same,inhibition,[6]; [20],-21.7%
same,inhibition,"[6]; measured here: combination with cisplatin, at 0.5 µM, stronger effect = higher value",116%
same,inhibition,"[6]; measured here: combination with cisplatin, at 5 µM, stronger effect = higher value",-26.6%
same,inhibition,"[7]; BGB combo, at 5 µM",-58.6%
same,inhibition,[7]; at 0.5 µM,-38.5% (inactive)
same,inhibition,"[7]; cisplatin combo, at 5 µM",-44.1%
same,inhibition,[7]; [21],-41.3%
same,inhibition,[7]; [22],-33.1%
same,inhibition,"[7]; single agent, at 5 µM",-32.1%
same,inhibition,[8]; at 0.5 µM,-27.9% (inactive)
same,inhibition,[8]; [20],-35.3%
same,inhibition,[8]; [23],-51%
same,inhibition,[8]; [24],-58.9%
same,inhibition,[9]; at 0.5 µM,-26.7% (inactive)
same,inhibition,"[9]; measured here: with BGB IC20, at 0.5 µM",-35%
same,inhibition,"[9]; measured here: with BGB IC20, at 5 µM",-20.6%
same,inhibition,"[9]; measured here: with cisplatin IC20, at 0.5 µM",-23.7%
same,inhibition,"[9]; measured here: with cisplatin IC20, at 5 µM",-31.4%
same,inhibition,"[9]; single agent, at 5 µM",-19.2%
same,inhibition,[10]; at 0.5 µM,-74.1% (inactive)
same,inhibition,"[10]; measured here: combination with BGB at IC20, at 0.5 µM",-48.3%
same,inhibition,"[10]; measured here: combination with cisplatin at IC20, at 0.5 µM",-120%
same,inhibition,[11]; at 0.5 µM,-21.4% (inactive)
same,inhibition,"[11]; measured here: combo with BGB at IC20, at 0.5 µM",-26.7%
same,inhibition,"[11]; measured here: combo with cisplatin at IC20, at 0.5 µM",-23%
same,inhibition,[12]; at 0.5 µM,-19.3% (inactive)
same,inhibition,"[12]; measured here: inhibition with BGB combination, at 0.05 µM",1.76%
same,inhibition,"[12]; measured here: inhibition with cisplatin combination, at 0.05 µM",-40%
same,inhibition,[13]; at 0.5 µM,-6.18% (inactive)
same,inhibition,[13]; [23],-23.5%
same,inhibition,[13]; [24],-12.7%
same,inhibition,[14]; at 0.5 µM,-13.6% (inactive)
same,inhibition,"[14]; measured here: BGB combination, at 0.5 µM",-17.7%
same,inhibition,"[14]; measured here: BGB combination, at 5 µM",-15.1%
same,inhibition,"[14]; measured here: cisplatin combination, at 0.5 µM",-10.4%
same,inhibition,"[14]; measured here: cisplatin combination, at 5 µM",-7.02%
same,inhibition,"[15]; BGB combination, concentration series, at 5 µM",-30%
same,inhibition,[15]; at 0.5 µM,-19.1% (inactive)
same,inhibition,"[15]; cisplatin combination, concentration series, at 5 µM",-22.8%
same,inhibition,[16],-3.28% (inactive)
same,inhibition,[16]; measured here: combo with BGB IC20,-9.39%
same,inhibition,[16]; measured here: combo with cisplatin IC20,1.77%
same,inhibition,[17]; at 0.5 µM,-5.93% (inactive)
same,inhibition,"[17]; cisplatin combination, at 0.5 µM",-27.2%
same,inhibition,"[17]; cisplatin combination, at 5 µM",-19.4%
same,inhibition,"[17]; measured here: BGB IC40 combination 0.05 uM, at 0.05 µM",-6.16%
same,inhibition,"[17]; single agent, at 5 µM",-11.2%
same,inhibition,[18]; at 0.5 µM,-16.2% (inactive)
same,inhibition,"[18]; cisplatin combo, at 5 µM",-19.8%
same,inhibition,"[18]; measured here: BGB IC40 combination, at 0.05 µM",3.99%
same,inhibition,[18]; [23],-35.7%
same,inhibition,"[18]; single agent, at 5 µM",-29.5%
same,inhibition,[19]; at 0.5 µM,-31.3% (inactive)
same,inhibition,[19]; [21],-27.5%
same,inhibition,[19]; [22],-35.4%
same,inhibition,"[19]; single agent, at 0.05 µM",-12.6%
same,inhibition,"[19]; single agent, at 5 µM",-36.3%
